# Assay results: PubChem BioAssay
# Active and inactive are the calls of the source. Unless noted, how the calls were made is not given here.
# Columns and labels:
# [1] = tested on: Wnt5a (protein binding on small-molecule microarray); assay: Wnt5a binders on small-molecule microarray, primary screen, biophysical, 635/667 nm fluorescence (AID 1142); conditions: 635 nm fluorescence, higher = more signal;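 further: fluorescence read at 667 nm with signal to noise per printed feature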
# [2] = cell viability in Huh7 cells, primary screen, cytotoxicity control for HCV replication inhibitor project, CellTiter-Glo luminescence, basal, 48 h (AID 1143); conditions: Huh7 HCV replicon, higher = more signal, called active from +8 up or from −8 down;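 further: Huh7 hepatoma cells carrying a hepatitis C replication reporter with no stimulus; test concentration not given here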
# [3] = P. aeruginosa biofilm formation inhibitors, primary screen, PAO1 strain, BacTiter-Glo luminescence, LB-PBS (AID 1144); conditions: 12 h, higher = more signal
# [4] = CREB reporter modulators without forskolin, primary screen, cell-based, PC12, CRE-LacZ reporter, unstimulated (AID 1145); conditions: no forskolin, luminescence, 4.5 h, higher = more signal, called active from +8 up or from −8 down
# [5] = CREB reporter modulators under forskolin, primary screen, cell-based, PC12, CRE-LacZ reporter, forskolin-stimulated (AID 1146); conditions: luminescence, 4.5 h, higher = more signal, called active from +8 up or from −8 down;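 further: PC12 cells with 6xCRE LacZ reporter stimulated by forskolin 10 µM; beta-galactosidase reporter signal reflecting CREB driven transcription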
# [6] = target: Streptavidin (Streptomyces avidinii) (UniProt P22629); assay: streptavidin binders on small-molecule microarray, primary screen, artefact control for SMM compound annotation, biophysical, 635/667 nm fluorescence (AID 1147); conditions: streptavidin binding, higher = more signal;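 further: signal reflects streptavidin binding to arrayed compounds as a control protein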
# [7] = small-molecule binders of probe aInhba, primary screen, biochemical, small-molecule microarray, 635/667 nm fluorescence (AID 1148); conditions: higher = more signal;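 further: score merges 667nm spot fluorescence with signal-to-noise for antibody binding to printed compounds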
# Torsin-1A (Homo sapiens) [8] = target: Torsin-1A (Homo sapiens) (UniProt O14656); assay: torsin A binders from cell lysate, primary screen, small-molecule microarray, wild-type, 635/667 nm (AID 1149); conditions: COS7 hTOR1A-WT lysate, 635 nm fluorescence, higher = more signal
# Torsin-1A (Homo sapiens) [9] = target: Torsin-1A (Homo sapiens) (UniProt O14656); assay: small-molecule binders of mutant TOR1A in lysate, primary screen, cell lysate, small-molecule microarray, COS7 lysate, 635/667 nm fluorescence (AID 1150); conditions: COS7 hTOR1A mutant lysate, 635 nm fluorescence, higher = more signal;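 further: score pools 667 nm emission and signal to noise measuring lysate protein binding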
# [10] = tested on: Sonic hedgehog protein (Shh); assay: small-molecule binders of Shh protein, primary screen, biochemical, small-molecule microarray, 635/667 nm fluorescence (AID 1151); conditions: small-molecule microarray binding, 635 nm fluorescence; higher = more signal;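 further: Shh protein binding to compounds spotted on small-molecule microarray slides; score combines spot fluorescence intensity with signal-to-noise across triplicate slides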
# Sequence of Streptavidin (Streptomyces avidinii) (P22629 whole entry, looked up): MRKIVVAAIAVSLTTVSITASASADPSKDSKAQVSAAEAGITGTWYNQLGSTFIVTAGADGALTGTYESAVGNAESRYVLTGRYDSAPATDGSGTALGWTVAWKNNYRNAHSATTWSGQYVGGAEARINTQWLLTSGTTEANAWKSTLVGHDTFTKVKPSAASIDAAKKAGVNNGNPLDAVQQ
# Sequence of Torsin-1A (Homo sapiens) (O14656 whole entry, looked up): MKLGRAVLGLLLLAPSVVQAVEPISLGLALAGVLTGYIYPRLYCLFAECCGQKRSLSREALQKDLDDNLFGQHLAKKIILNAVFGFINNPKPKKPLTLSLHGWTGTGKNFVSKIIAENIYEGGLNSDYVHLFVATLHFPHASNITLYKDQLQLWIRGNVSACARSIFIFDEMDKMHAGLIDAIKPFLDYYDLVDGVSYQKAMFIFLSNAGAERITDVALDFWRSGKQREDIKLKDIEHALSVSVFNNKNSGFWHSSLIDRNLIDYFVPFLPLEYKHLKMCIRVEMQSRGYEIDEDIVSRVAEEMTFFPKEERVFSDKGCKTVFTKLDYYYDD
SMILES,composite z-score [1],z-score [2],z-score [3],z-score [4],z-score [5],composite z-score [6],composite z-score [7],composite z-score (Torsin-1A (Homo sapiens) [8]),composite z-score (Torsin-1A (Homo sapiens) [9]),composite z-score [10]
COc1ccc(CCNC(=O)[C@@]2(C)c3ccccc3C(=O)N(Cc3ccc(OC(F)(F)F)cc3)[C@H]2c2ccc(CO)cc2)cc1,0.887,-4.18 (inactive),0.175 (inactive),-0.179 (inactive),0.175 (inactive),-0.535,-0.166,0.43,1.43,1.23
COCCCNC(=O)[C@@]1(Cc2ccccc2I)c2ccccc2C(=O)N(Cc2ccccc2OC)[C@H]1c1ccc(CO)cc1,-0.43,-3.39 (inactive),0.767 (inactive),0.531 (inactive),-0.797 (inactive),-0.67,-0.162,0.884,0.431,-0.845
CC(C)c1ccc(NN2C(C(O)C(C)c3ccccc3)C=CC3C(=O)N(c4ccccc4)C(=O)C32)cc1 (stereo not given),0.981,0.0469 (inactive),-0.692 (inactive),0.619 (inactive),0.939 (inactive),2.11,0.864,0.326,1.12,0.461
O=C1O[C@H](c2ccccc2)[C@H](c2ccccc2)N2[C@H]1[C@@H](C(=O)O)[C@]1(C(=O)Nc3ccc(C#CC4(O)CCCCCC4)cc31)[C@H]2c1ccccc1OCCO,0.455,-2.05 (inactive),1.27 (inactive),17.9 (active),21.5 (active),1.41,0.397,0.541,-0.462,0.721
COc1ccc([Si](C)(C)[C@@H]2[C@@H](CC(=O)N(CCO)Cc3ccccc3)O[C@]3(C(=O)N(Cc4cccc(I)c4)c4ccccc43)[C@H]2C)cc1,0.546,-4.61 (inactive),0.191 (inactive),1.42 (inactive),-1.11 (inactive),-0.196,-0.0405,0.48,0.443,1.79
COCCOC(=O)N1C(=O)[C@@]2(c3cc(C#CCNC(N)=O)ccc31)[C@H](c1ccccc1OCCO)N1[C@H](c3ccccc3)[C@H](c3ccccc3)OC(=O)[C@H]1[C@@H]2C(=O)N1CCCCCCC1,0.112,-0.923 (inactive),0.342 (inactive),0.2 (inactive),1.97 (inactive),0.777,0.168,0.419,0.367,0.83
COCCOC(=O)N1C(=O)[C@@]2(c3cc(C#CCNC(N)=O)ccc31)[C@H](C(=O)Nc1nc3ccccc3s1)[C@H]1C(=O)O[C@H](c3ccccc3)[C@H](c3ccccc3)N1[C@@H]2c1ccc(O)cc1,0.0623,0.284 (inactive),0.326 (inactive),-0.168 (inactive),-0.227 (inactive),0.753,0.189,-0.227,-0.023,0.527
[N-]=[N+]=NCc1ccccc1[C@H]1OC(c2ccc(OCCCO)cc2)=N[C@@]1(Cc1ccccc1N=[N+]=[N-])C(N)=O,0.395,-1.38 (inactive),-1.13 (inactive),0.0451 (inactive),-0.697 (inactive),1.23,0.472,1.55,0.949,0.183
[N-]=[N+]=NCc1ccccc1C[C@@]1(C(N)=O)N=C(c2ccc(OCCCO)cc2)O[C@@H]1c1ccccc1N=[N+]=[N-],0.336,-3.18 (inactive),1.33 (inactive),1.01 (inactive),-0.626 (inactive),1.31,-0.145,0.369,0.409,-0.455
C=CC[C@@]1(C(=O)NCCCOC)N=C(c2ccc(OCCCO)cc2)O[C@@H]1c1ccccc1CN=[N+]=[N-],0.645,-3.72 (inactive),-0.584 (inactive),-0.45 (inactive),-0.48 (inactive),0.706,0.0921,0.112,0.734,0.0532
COCCCNC(=O)[C@@]1(Cc2ccccc2I)c2ccccc2C(=O)N(Cc2ccccc2C(F)(F)F)[C@H]1c1ccc(CO)cc1,-0.347,-2.13 (inactive),-0.528 (inactive),-0.619 (inactive),1.15 (inactive),-0.253,-0.016,0.0167,-0.0514,-0.414
CCOC(=O)C1=CCC(c2ccncc2)N(S(=O)(=O)c2ccc(C)cc2)C1 (stereo not given),0.637,-4.28 (inactive),-0.83 (inactive),0.546 (inactive),0.882 (inactive),3.08,0.121,0.344,1.12,0.245
CC1(C)OB(/C=C\CC(OC(=O)c2ccncc2)c2ccccc2)OC1(C)C (stereo not given),0.496,-0.635 (inactive),0.135 (inactive),3.3 (inactive),0.174 (inactive),-0.452,-0.383,0.432,-0.232,-0.476
NCCCCCCNC(=O)[C@@H]1C[C@@H]2C(=O)NCC(=O)N2[C@@H]1c1cccc(OCCO)c1,0.729,-0.271 (inactive),-0.584 (inactive),0.0205 (inactive),-0.19 (inactive),1.03,-0.0624,1.56,2.08,1.31
C[N+](C)(C)CCCC[C@@H]1NC(=O)[C@H]2C[C@@H](C(=O)O)[C@@H](c3ccc(O)cc3)N2C1=O,0.0425,-0.497 (inactive),-1.19 (inactive),0.285 (inactive),-0.744 (inactive),-0.206,0.0051,0.049,0.38,1.22
COCCOC(=O)N1C(=O)[C@@]2(c3cc(C#CCNC(N)=O)ccc31)[C@H](C(=O)N1CCN(c3ncccn3)CC1)[C@H]1C(=O)O[C@H](c3ccccc3)[C@H](c3ccccc3)N1[C@@H]2c1ccc(O)cc1,-0.546,-0.375 (inactive),-1.09 (inactive),0.484 (inactive),-0.26 (inactive),-1.21,-0.4,-0.827,-0.859,-0.448
COCCOC(=O)N1C(=O)[C@@]2(c3cc(C#CCC(C(=O)OC)C(=O)OC)ccc31)[C@H](c1ccc(O)cc1)N1[C@H](c3ccccc3)[C@H](c3ccccc3)OC(=O)[C@H]1[C@@H]2C(=O)N1CCc2cc(OC)c(OC)cc2C1,0.227,-0.233 (inactive),0.12 (inactive),0.0384 (inactive),0.118 (inactive),-0.341,0.0714,0.0553,0.391,1.31
O=C(NCC(F)(F)F)[C@@H]1c2ccccc2C(=O)N(Cc2cc(C(F)(F)F)cc(C(F)(F)F)c2)[C@H]1c1ccc(CO)cc1,0.362,-1.49 (inactive),-0.483 (inactive),0.701 (inactive),-1 (inactive),-0.49,0.0074,0.325,0.201,0.363
CCCCCCc1nc(-c2ccc(OC)nc2)c(C)c2c1[Si](C(C)C)(C(C)C)OC2,-0.0701,-2.75 (inactive),-1.13 (inactive),0.106 (inactive),-0.556 (inactive),-0.2,0.0536,0.397,-0.57,0.417
COc1ccc([Si](C)(C)[C@H]2[C@H](CC(=O)N3CCC[C@H]3CO)O[C@@]3(C(=O)N(Cc4cccc(N5CCCCC5=O)c4)c4ccccc43)[C@@H]2C)cc1,-0.108,-1.39 (inactive),-0.00805 (inactive),2.88 (inactive),-0.314 (inactive),0.233,-0.128,0.593,0.812,2.01
